The results in this text go back to paper PMC4552634, “A New Set of Chemical Starting Points with Plasmodium falciparum Transmission-Blocking Potential for Antimalarial Drug Discovery” (PLoS ONE, 2015).

Among all 13,000 compounds or so, about 3,200 (25%) showed an effect of 50% or more. The list shows a part of the results.

In this assay the test system is P. falciparum stage V gametocytes. Further details: BacTiter-Glo ATP luminescence viability of purified stage V gametocytes in 384-well plates, per cent inhibition versus DMSO. The settings on record: 48 h, 5 µM; inhibitor.
The % Inhibition is the relative decrease from the control value, in per cent. Regarding `COc1ccc2nccc(N3CCC(NCCNCc4cc5c(cn4)OCCO5)C3)c2n1` (stereo not drawn) [TCMDC-134650], the “% Inhibition” value worked out at 71.62%.
As for `CC(=O)Nc1nc(C(=O)Nc2cccc(-c3cccc(-c4nc5ccc(F)cc5[nH]4)c3)c2)cs1` [TCMDC-137124], the “% Inhibition” value is reported as 18.32%.
With `CN(C)S(=O)(=O)c1ccc(N2C(=O)C3C(C2=O)C2(c4ccccc4)C(=O)C3(c3ccccc3)C(c3ccccc3)=C2c2ccccc2)cc1` (stereo not drawn) [TCMDC-132095] the figure was -66.42%; with `C#CCCC(=O)Nc1cccc(-c2cccc(-c3nc4c(C)cccc4[nH]3)c2)c1` [TCMDC-136857], 61.5%; with `O=C(Nc1cc(Cl)c(Cl)cc1NC(=O)c1cccc(-c2ccccc2)c1O)c1cccc(-c2ccccc2)c1O` [TCMDC-139548], 45.99%.
With `Cc1cccc2[nH]c(-c3ccc(-c4ccc(CN5CCN(CCO)CC5)cc4)cc3)nc12` [TCMDC-133033] the figure was 4.83%; with `Cn1nc(-c2ccc(Cl)cc2)c2cc(C(=O)NCCN3CCOCC3)sc21` [TCMDC-124416], 0.2691%; with `Cc1nnsc1C(=O)Nc1ccc(-c2cccc(-c3nc4c(C)cccc4[nH]3)c2)cc1` [TCMDC-137087], 78.56%.
As to `COC(=O)c1cc(OC2CCOC2=O)cc2c1OC(C)(C)O2` (stereo not drawn) [TCMDC-131234], the “% Inhibition” value is 42.88%.
As to `O=C(Nc1ccc(-c2cccc(-c3nc4ccc(C(F)(F)F)cc4[nH]3)c2)cc1)c1ccoc1` [TCMDC-136845], the “% Inhibition” value worked out at 54.13%.
For `Cc1cc(C)cc(OCC(O)CN(Cc2cc(Cl)cc(Cl)c2)C(=O)Nc2ccc(Cl)cc2)c1` (stereo not drawn) [TCMDC-141475] the value was 25.73%; for `c1ccc2c3c([nH]c2c1)C(c1ccc2c(c1)CCO2)N(c1ncnc(N2CCN(CCCN4CCOCC4)CC2)n1)CC3` (stereo not drawn) [TCMDC-138517], 42.57%.
Regarding `CCOc1ccc(C(C)NC(=O)C2COc3ccccc3O2)cc1OCC` (stereo not drawn) [TCMDC-125018], the “% Inhibition” value came out at 78.92%.
With `Cn1cnc(CCNC(=O)c2ccc(-c3cccc(-c4nc5cc(C(F)(F)F)ccc5[nH]4)c3)cc2)c1` [TCMDC-132493] the figure was 1.105%; with `CO/C(=C\C=C\c1cc2cc(Cl)c(Cl)cc2[nH]1)C(=O)NCCCN1CCCC[C@H]1C` [TCMDC-139058], 98.53%.
With `CNC(=O)c1ccccc1Nc1cc(Nc2cc(OC)ccn2)ncc1Cl` [TCMDC-135054] the figure was -20.04%.
For the compound `COc1ccc(Cn2c(Nc3cccc(C(F)(F)F)c3)nc3cc(C(=O)NCCN4CCCC4)ccc32)cc1Cl` [TCMDC-138532], the “% Inhibition” value is -18.24%.
Turning to `COc1cc(NC(=O)c2cccs2)c(OC)cc1NC(=O)Nc1cccc(Cl)c1` [TCMDC-123531], the “% Inhibition” value was found to be -32.35%.
For `CC(C)c1ccc(NC(=O)NC2CCN(CCCCCN(C)C(=O)/C=C/c3ccc(Cl)c(Cl)c3)C2)cc1` (stereo not drawn) [TCMDC-139530] the value was -5.21%.
As to `COc1ccc2nccc(CCN3CC(O)C(CNCc4ccc5c(n4)NC(=O)CS5)C3)c2n1` (stereo not drawn) [TCMDC-136132], the “% Inhibition” value was 27.64%.
With `C[C@@H](Nc1nc(NCc2ccccc2)c2sccc2n1)c1ccccc1` [TCMDC-136500] the figure was -1.002%.
As for `O=C(Nc1ccc(N2CCN(Cc3c[nH]c4cc(F)ccc34)CC2)cc1)c1ccccc1-c1ccc(C(F)(F)F)cc1` [TCMDC-138521], the “% Inhibition” value is 1.427%.
As to `CC(C)(C)OC(=O)/C=C(\C(=O)OCc1ccc([N+](=O)[O-])cc1)c1csc(NC(c2ccccc2)(c2ccccc2)c2ccccc2)n1` [TCMDC-131971], the “% Inhibition” value is on record as 65.48%.
With `OC(CNc1ccnc(Nc2ccc(Cl)cc2)n1)c1ccccc1C(F)(F)F` (stereo not drawn) [TCMDC-136579], the “% Inhibition” value is 19.1%.
For `CCCC1(C)CSc2ccccc2C(c2ccccc2)N1` (stereo not drawn) [TCMDC-137314] the value was 11.78%; for `CCOc1ccc(N(CC)S(=O)(=O)c2cc(Br)cc3c2N(C(=O)C2CC2)CC3)cc1` [TCMDC-125469], 14.82%.
With `Oc1ccc(CCNc2nc(NCc3ccccc3-c3ccc(C(F)(F)F)cc3)nc(N3CCCNCC3)n2)cc1` [TCMDC-133388] the figure was 24.02%; with `O=C(Nc1ccc(OC2CCN(Cc3ccsc3)C2)c(Cl)c1)c1ccsc1` (stereo not drawn) [TCMDC-133947], 1.522%; with `CCOc1cc2c(cc1OCC)C(c1ccc(O)c(Cl)c1)NCC2` (stereo not drawn) [TCMDC-125439], 10.77%.
In the case of `COc1cccc(CCc2cccc(CNC(C)=O)c2)c1` [TCMDC-139277], the “% Inhibition” value is given as -0.06569%.
With `COc1ccc(CNCc2cccc(-c3cccc(-c4nc5ccccc5[nH]4)c3)c2)cc1` [TCMDC-132716] the figure was -25.62%; with `COc1cc(NC(=O)c2cc3c(C)nn(-c4cccc(C(F)(F)F)c4)c3s2)cc(OC)c1OC` [TCMDC-123615], -65.38%.
For the compound `COc1ccccc1CNC(=O)c1ccc(N2CCN(c3ccncc3)CC2)cn1` [TCMDC-135158], the “% Inhibition” value is given as 60.69%.
Turning to `NC1=NC(c2ccccc2)(c2ccccc2)C(=O)N1CCCCc1ccccn1` [TCMDC-132209], the “% Inhibition” value was -31.55%.
On to `COc1ccc(CC(=O)NC(CCCN2CCC(c3ccccc3)CC2)c2ccc(Cl)c(Cl)c2)cc1OC` (stereo not drawn) [TCMDC-141901], for which the “% Inhibition” value is listed as -2.836%.
With `O=c1cc(NCCCNC(c2ccccc2)c2ccc(Cl)c(Cl)c2)[nH]c2ccccc12` (stereo not drawn) [TCMDC-139318], the “% Inhibition” value is 54.86%.
For `CNCC(O)c1cc(Cl)c(Cl)cc1C` (stereo not drawn) [TCMDC-131255] the value was 13.21%.
For the compound `CC(C)c1ccc(NC(=O)Nc2ccc(Cn3ncc(N4CCCNCC4)c(Cl)c3=O)cc2)cc1` [TCMDC-133325], the “% Inhibition” value came to -40.87%.
Consider `Cc1cccc2[nH]c(-c3cccc(-c4cccc(CNCc5ccccc5)c4)c3)nc12` [TCMDC-132713], for which the “% Inhibition” value was found to be 10.68%.
For `Cc1ccc(NC(=O)c2cccc(C#N)c2)cc1-c1ccc(C(=O)Nc2ccncc2)cc1` [TCMDC-133697] the value was -8.671%; for `CCCNC(=O)c1ccc(N2CCC(c3ccccc3C)CC2)nc1` [TCMDC-134583], 17.76%; for `CC(=O)Nc1ncc(C(=O)Nc2cccc(-c3cccc(-c4nc5c(C)cccc5[nH]4)c3)c2)s1` [TCMDC-136920], 35.18%.
As to `CN1CCc2cc(NS(=O)(=O)c3ccc(-c4ccc(Cl)cc4)cc3)c(OCCCN3CCCCC3)cc2CC1` [TCMDC-141754], the “% Inhibition” value was 108.9%.
For `COCCNCc1cccc(C#Cc2cc3ncnc(Nc4ccc(OCc5cccc(F)c5)c(Cl)c4)c3s2)n1` [TCMDC-138842], the “% Inhibition” value is 7.186%.
With `Cc1ccc2nc(Cl)c3cc(C(=O)NCCCN4CCCC4)sc3c2c1` [TCMDC-125000] the figure was 29.06%; with `Cc1cccc2c(C3CCN(CC4CCC(NC(=O)/C=C/c5ccc(Cl)c(Cl)c5)CC4)CC3)c[nH]c12` (stereo not drawn) [TCMDC-139639], 73.81%; with `Cc1[nH]cnc1Cc1ccc2c(c1O)c1ccccc1n2C` [TCMDC-131955], -82.46%.
For `COc1ccc(C(=O)C2CC2CN(C)CC(O)c2cc(C)c(OC)cc2C)cc1` (stereo not drawn) [TCMDC-136800] the value was 56.77%; for `COc1ccc2nccc(N3CCCN(CCNCc4ccc5c(n4)NC(=O)CS5)CC3)c2n1` [TCMDC-134640], 33.98%.
For `CC(=O)N(C)c1cccc(C(=O)Nc2ccc(-c3cccc(-c4nc5ccc(C(F)(F)F)cc5[nH]4)c3)cc2)c1` [TCMDC-137070] the value was -32.74%.
On to `Cc1ccc(OCC2CCN(c3ncc(C(=O)NC4CC4)cc3Cl)CC2)cc1` [TCMDC-134055], for which the “% Inhibition” value is recorded as 11.28%.
Regarding `CN(C)CCNC(=O)N1CCCN(c2ncnc3cc(-c4ccc(Cl)cc4)sc23)CC1` [TCMDC-134387], the “% Inhibition” value worked out at 97.42%.
With `COc1ccc(-c2ccc(NC(=O)c3ccc(Cl)cc3)cc2)cc1CN1CCNCC1` [TCMDC-133338] the figure was 93.69%.
Regarding `N=C(N=C(NCCCCCCNC(=NC(=N)NCc1ccc(Cl)c(Cl)c1)N1CCCCC1)N1CCCCC1)NCc1ccc(Cl)c(Cl)c1` [TCMDC-131816], the “% Inhibition” value is reported as 118.5%.
`CC(=O)Nc1ccc(C(=O)N2CCN(c3ccnc4cc(Cl)ccc34)CC2)cc1` [TCMDC-133574]: the “% Inhibition” value came out at -9.196%.
Take `COCCN1CCC(N(Cc2ccc(-c3ccc(C(F)(F)F)cc3)cc2)C(=O)Cn2c(CCc3cccc(F)c3F)cc(=O)c3c2CCC3)CC1` [TCMDC-141266]: the “% Inhibition” value is listed as 34.4%.
With `CSC1=NC(=Nc2ccccc2C)C2(CCC(C(C)(C)C)CC2)N1c1ccccc1Cl` (stereo not drawn) [TCMDC-124136] the figure was 53.76%; with `O=C(Nc1cccc(CN2CCCN(Cc3cccc(O)c3)CC2)c1)c1ccc2ccccc2c1` [TCMDC-141855], 21.81%.
Turning to `O=S(=O)(NCCN1CCCC1)c1ccc(-c2cccc(CNCc3ccc(F)cc3)c2)cc1` [TCMDC-132407], the “% Inhibition” value was determined as 38.56%.
For `COc1cc2nc(Nc3ccc4c(ccn4Cc4ccccc4)c3)nc(Nc3ccc4c(ccn4Cc4ccccc4)c3)c2cc1OC` [TCMDC-138237] the value was 94.63%; for `Cc1cccc2c(/C=C/C(=O)NC3CCC(CCN4CCc5ccc(C#N)cc5CC4)CC3)c[nH]c12` (stereo not drawn) [TCMDC-139665], 43.65%.
For `CC(=O)Nc1ccc(S(=O)(=O)Nc2ccc(Nc3nc(C)cc(N(C)C)n3)cc2)cc1` [TCMDC-124951] the value was -47.31%; for `O=C1COc2cc(Cl)c(CNC3CCN(CCc4ccnc5c(F)cc(F)cc45)CC3)nc2N1` [TCMDC-141732], -3.632%; for `CC(C)(C)NCCN(Cc1ccc(-c2ccc(C(F)(F)F)cc2)cc1)C(=O)Cn1c(CCc2cccc(F)c2F)nc(=O)c2ccccc21` [TCMDC-141080], 105.1%.
As to `O=C(NCCNc1ccnc(NCc2ccc(F)cc2)n1)c1cc2ccccc2s1` [TCMDC-133646], the “% Inhibition” value is -28.02%.
For `Oc1ccc(-c2cc(-c3ccc(O)cc3)nc(-c3ccccc3)n2)cc1` [TCMDC-123851], the “% Inhibition” value is listed as -22.65%.
In the case of `CCn1cc(-c2nc(-c3cc(OC)cc(OC)c3)no2)c(=O)c2ccccc21` [TCMDC-125155], the “% Inhibition” value stood at 51.09%.
With `CN1CCN(c2ccnc3ccc(NC(=O)Nc4ccc(-c5ccccc5)cc4)cc23)CC1` [TCMDC-139320], the “% Inhibition” value was -2.633%.
For `COc1ccc2nccc(N(C)CC3(O)CCC(NCc4cc5c(cn4)OCCO5)CC3)c2n1` (stereo not drawn) [TCMDC-134497] the value was 30.63%; for `N#Cc1ccc(CN2CCC(Oc3ccc(NC(=O)c4ccccc4)cc3Cl)CC2)cc1` [TCMDC-133958], 11.07%; for `Nc1nccc2ccc(-c3ccc4nccn4c3)cc12` [TCMDC-133425], 49.74%.
With `Cc1cc(OCCCN2CCC(NS(=O)(=O)c3ccc(Cl)c(Cl)c3)C2)c2ccccc2n1` (stereo not drawn) [TCMDC-136282] the figure was -6.813%.
